Assay outcomes: PubChem BioAssay, National Center for Advancing Translational Sciences (NCATS)
PKM2 inh = blocks activity of human pyruvate kinase M2; P14618; Potency, µM (series often up to 57.5 µM), without a hit: at the top dose activity change, negative = inhibition, actives largely listed as inhibitors; 0.058% of 260,000 active; AID 1634; purified PKM2, ATP generation, Kinase-Glo luminescence; note: potency is the fitted concentration of half-maximal effect; nearly all actives have a fitted effect of over 60% in size
Target sequence (P14618 whole entry, looked up): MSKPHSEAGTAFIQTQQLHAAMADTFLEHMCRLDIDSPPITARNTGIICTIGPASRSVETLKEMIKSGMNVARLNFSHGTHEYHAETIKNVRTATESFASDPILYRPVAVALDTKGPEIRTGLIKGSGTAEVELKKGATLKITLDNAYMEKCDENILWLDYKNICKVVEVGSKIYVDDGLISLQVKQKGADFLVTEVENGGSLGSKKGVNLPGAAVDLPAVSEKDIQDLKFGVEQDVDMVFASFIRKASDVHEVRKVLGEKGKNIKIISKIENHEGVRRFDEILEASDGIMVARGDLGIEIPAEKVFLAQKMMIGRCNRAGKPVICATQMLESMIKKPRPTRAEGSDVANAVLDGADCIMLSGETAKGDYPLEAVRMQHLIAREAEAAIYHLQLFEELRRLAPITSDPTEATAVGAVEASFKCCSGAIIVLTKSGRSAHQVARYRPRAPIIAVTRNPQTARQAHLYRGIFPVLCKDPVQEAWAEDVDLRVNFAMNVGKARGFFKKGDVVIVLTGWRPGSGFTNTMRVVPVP
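Coupled luciferase luminescence (Kinase-Glo) detects ATP generated from 0.1 mM ADP and 0.5 mM PEP in imidazole buffer pH 7.2 with KCl, MgCl2; 1 h at room temperature. Enzyme at intermediate activity; normalized to uninhibited and no-enzyme controls.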
PKM2 inh dose = dose-dependently blocks human pyruvate kinase M2 activity | shares compounds with PKM2 inh | purified hPK-M2, Kinase-Glo ATP luminescence, 1 h | Potency, µM (titrated, usually from 57.5 µM), for the others: top-dose activity change, negative = inhibition, actives largely listed as inhibitors | 50% of 55 active | AID 2263
FLuc counter = counter-screen for pyruvate kinase M2 inhibitors: firefly luciferase inhibition; Potency, µM (top dose mostly 57.5 µM), without a hit: at the highest dose activity, negative = inhibition, most hits filed as inhibitors; 30% of 55 active; Kinase-Glo firefly luciferase, luminescence, 8 min; shares compounds with PKM2 inh; AID 2265
PKM2 inh LDH = blocks human pyruvate kinase M2 in LDH-coupled assay; 55 tested, under 10 active; shares compounds with PKM2 inh; Potency, µM (highest dose often 57.5 µM), without a hit: at the highest dose activity change, negative = inhibition, actives largely listed as inhibitors; purified hPK-M2, LDH-coupled NADH fluorescence kinetic
* marks the source's active call; other numbers are inactive results; ? = inconclusive; · = no result given. This is one part of a sample in which hits are shown more often than they occur. Calls come from the whole dose curve; as a rule, active = well fitted curve in the direction sought with a large enough effect; inconclusive = small, poorly fitted or top-dose-only effect, or another doubt; inactive = no such curve, though single readings can be large; an effect the other way counts as inactive or inconclusive.

SMILES	PKM2 inh	others
COc1cc(F)ccc1S(=O)(=O)n1c(C)nc2ccccc21	-2%
Cc1c(C(=O)NCCN2C(=O)S/C(=C\c3cccnc3)C2=O)cccc1[N+](=O)[O-]	32%
O=C(COC(=O)C1CCN(S(=O)(=O)c2ccc3c(c2)OCCO3)CC1)Nc1cc(C(F)(F)F)ccc1Cl	47%
Cc1ccc(CNC(=O)CC2(CC3=NS(=O)(=O)c4ccccc4N3)CCCC2)cc1	50%
CCOc1cc(NC(=O)c2cccs2)c(OCC)cc1NC(=O)c1cccnc1	79%
COc1cccc(CNC(=O)CCC2CCCN(C(=O)c3ccc(OC)o3)C2)c1 (stereo not given)	62%
O=C1C(c2cc(=O)c3ccccc3[nH]2)=C(O)c2ccccc21	11µM*	PKM2 inh dose=16µM*;FLuc counter=-13%;PKM2 inh LDH=?
O=C(Oc1ccc2ccc(O)cc2c1)c1ccccc1Cl	50%
O=C(Nc1nc2ccccc2n1CCOc1ccccc1)c1ccco1	-6%
COc1ccc(S(=O)(=O)NCc2c(-c3ccccc3)noc2C)c(OC)c1	78%
COc1cc(/C=N/Nc2nn3cnnc3c3ccccc23)ccc1O	25µM*
O=C(CSc1ccc(-c2cccs2)nn1)Nc1ccccc1	44%
Cn1c(CSc2nnc(SCc3ccccc3)s2)nc2ccccc21	100%
O=C(c1c[nH]c(C(=O)C(Cl)(Cl)Cl)c1)c1ccc(F)cc1Cl	80%
O=c1c2sccc2nc(SCc2ccc([N+](=O)[O-])cc2)n1Cc1ccccn1	39%
CCCc1c(NC(=O)Nc2ccc(Cl)cc2Cl)cnn1-c1ccccc1	33%
CCC(=O)Oc1ccc(C(=O)Nc2ccc3c(c2)OCO3)cc1	14µM*
COc1ccccc1NS(=O)(=O)c1cc(NC(=O)c2[nH]c(C)c(C(C)=O)c2C)ccc1N1CCOCC1	71%
COc1ccc(-c2cc3nc(C)cc(N)n3n2)cc1	14µM*
N/C(=C\C(=O)c1cc(Cl)ccc1O)C(Cl)(Cl)Cl	51%
Cc1nc2ccc(N=NN(C)C)cc2[nH]1	62%
Cc1ccc2[nH]c(=O)cc(C(=O)OC(C)C)c2c1	83%
Cc1nc2ccc(S(=O)(=O)NCC(=O)N(C)Cc3ccco3)cc2s1	35%
Cc1c(Br)cc(C(=O)NCc2ccco2)c(C)c1C	31%
Cc1ccc(-c2nc3ccccn3c2Nc2ccccc2C)o1	·	PKM2 inh dose=10%;FLuc counter=2%;PKM2 inh LDH=4.6µM*
SMILES	PKM2 inh	others
Cc1cc(N2CCN(S(=O)(=O)c3ccc4ccccc4c3)CC2)n2ncnc2n1	62%
O=C(NCc1ccccc1F)C1CCN(S(=O)(=O)c2ccccc2)CC1	45%
N#CCn1cnc2sc(-c3ccccc3)cc2c1=O	31%
COc1ccc(Nc2nc(C)cc(C)c2C(N)=O)c(OC)c1	41%
O=[N+]([O-])c1cccnc1NCc1cccs1	37%
COc1ccc(-n2nnnc2-c2cnc3cc4c(cc3c2C)OCO4)cc1	35%
Cc1ccc2nc(-c3ccc(C)o3)c(Nc3ccc(Cl)cc3)n2c1	·	PKM2 inh dose=21%;FLuc counter=-1%;PKM2 inh LDH=?
COc1ccc2nc(NC(=O)CCNC(=O)c3ccccc3Cl)sc2c1	0%
Oc1cc2c(cc1CN1CCc3ccccc3C1)OCO2	32%
COC(=O)Cn1c(=O)c2c(nc3n2CC(C)CN3c2ccc(C)c(C)c2)n(C)c1=O (stereo not given)	132%
O=C(/C=C\c1ccco1)c1ccc(NC(=O)c2ccco2)cc1	50%
Cc1nc2ccc(C(=O)NCc3ccc4c(c3)OCO4)cc2s1	36%
c1ccc(-c2cc3n(c2)CCc2ccccc2-3)cc1	34%
COc1ccc(NC(=O)c2ccc(NC(=O)CSc3nccc(=O)[nH]3)cc2)cc1	32%
Cc1ccc(Nc2c(-c3ccc(C)o3)nc3ccccn23)cc1	·	PKM2 inh dose=10%;FLuc counter=0%;PKM2 inh LDH=4.6µM*
COC(=O)c1c(N2C(=O)CC(Sc3ncccc3C(=O)O)C2=O)sc(C)c1C (stereo not given)	63%
CN(C)c1nc(N)nc(CSc2nnnn2-c2ccccc2)n1	30%
CCOc1cc(/C=C\[N+](=O)[O-])ccc1OCC(=O)Nc1ccccc1C	42%
Cc1ccc(N=Cc2c(C)[nH]n(-c3nc4ccccc4[nH]3)c2=O)cc1	10µM*
N#Cc1c(-c2ccco2)ccn(Cc2cccc(F)c2)c1=O	49%
CCOC(=O)C1=NN(C(=O)Nc2ccc(OC)cc2)C2C(=O)N(c3cccc(C(F)(F)F)c3)C(=O)C12 (stereo not given)	2%
O=[N+]([O-])c1cccc(S(=O)(=O)c2ccc(NCCO)c([N+](=O)[O-])c2)c1	69%
Cc1nc2cc(-c3ccccc3)sc2c(=O)n1N	3.5µM*	PKM2 inh dose=3.7µM*;FLuc counter=2.6µM*;PKM2 inh LDH=-5%
O=C(OCCOc1cccc(Cl)c1)C1CCN(S(=O)(=O)c2ccccc2)CC1	36%
CCn1c(O)c(/C=N/N=C2CCCCC2)c2cc(C3=NNC(=O)CC3)ccc21	44%
SMILES	PKM2 inh	others
Cc1ccn2c(NC3CCCCC3)c(-c3ccc(C)o3)nc2c1	·	PKM2 inh dose=16%;FLuc counter=5%;PKM2 inh LDH=-9%
CN1c2ccccc2C(=O)NC1c1ccc([N+](=O)[O-])s1 (stereo not given)	-1%
Cc1ccc(C2CC(c3ccccc3)=NN2C(=S)Nc2ccccc2)o1 (stereo not given)	36%
COc1cc(/C=N/NC(=O)c2cccs2)ccc1O	1%
CCS(=O)(=O)N1Cc2ccccc2CC1C(=O)Nc1nc2ccccc2[nH]1 (stereo not given)	36%
Cc1cc(NC(=O)c2ccccc2)ncc1NC(=O)c1ccco1	?	PKM2 inh dose=16µM*;FLuc counter=?;PKM2 inh LDH=-13%
Cc1nn(CCC(=O)N2CCN(S(=O)(=O)c3ccccc3)CC2)c(C)c1C	83%
Cc1ccnc(NC(=O)c2ccc3c(c2)OCO3)c1	13µM*	PKM2 inh dose=16µM*;FLuc counter=13µM*;PKM2 inh LDH=-10%
Cc1ccc(Nc2c(-c3ccc(C)o3)nc3ncccn23)cc1	57%
Cc1ccc2nc(-c3ccncc3)c(Nc3ccccc3)n2c1	·	PKM2 inh dose=16%;FLuc counter=-2%;PKM2 inh LDH=-1%
Cc1ccc(NS(=O)(=O)c2c(C)nc3sccn3c2=O)c(C)c1	55%
O=C1CC2C(=O)NCCN2C(=NC(=O)c2ccccc2)N1 (stereo not given)	46%
N/C(CS(=O)(=O)c1ccccn1)=N\OC(=O)c1ccccc1Cl	38%
CC(=O)N1N=C(c2ccc(C)cc2)CC1c1ccc2c(c1)OCO2 (stereo not given)	50%
CN(C)c1ccc(N=Nc2nc3ccccc3n2C)cc1	16µM*
Brc1ccc(-n2cccc2/C=N/n2cnnc2)cc1	44%
Cn1c(N=Nc2ccccc2)nc2ccccc21	5.6µM*	PKM2 inh dose=13µM*;FLuc counter=5.2µM*;PKM2 inh LDH=30%
COc1cc([N+](=O)[O-])ccc1NC(=O)CSc1nncn1-c1cccnc1	53%
O=[N+]([O-])c1ccc2c(c1)ncn2CCc1ccccc1	87%
